Results: article PMC5540273 (PLoS ONE, 2017)

Experiments:
Conditions in all cases: concentration: 1 μM, replicates: in singlicate; n = 1
[1] = test system: BMX
[2] = test system: BRAF
[3] = test system: T1, BRK
T1 construct: gene PTK6

[4] = test system: BRSK1
[5] = test system: BRSK2
[6] = test system: BTK
[7] = test system: BUB1
[8] = test system: CAMK1B
[9] = test system: CAMK1D
[10] = test system: CAMK1G
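Also: KINOMEscan kinase panel screen.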

Row | Structure (SMILES) | %Inh [1] [%] | %Inh [2] [%] | %Inh [3] [%] | %Inh [4] [%] | %Inh [5] [%] | %Inh [6] [%] | %Inh [7] [%] | %Inh [8] [%] | %Inh [9] [%] | %Inh [10] [%]
1 | Cc1ccc(Nc2ccnc(Nc3ccc(C)c(F)c3)n2)cc1O.Cl [GW582868] | 12 | 50 | 50 | 0 | 0 | 0 | 44 | 34 | 0 | 0
2 | CSc1ccc(NC2=C(c3ccc(Cl)cc3)C(=O)NC2=O)cc1 [SB-317658] | 11 | 0 | 1 | 0 | 0 | 0 | 0 | 61 | 13 | 0
3 | O=C1NC(=O)C(c2ccccc2Cl)=C1Nc1cccc(Cl)c1 [SB-342409] | 19 | 0 | 22 | 0 | 0 | 0 | 22 | 3 | 21 | 18
4 | CC(C)c1nc(-c2cccc(NS(=O)(=O)c3c(F)cccc3F)c2)c(-c2ccnc(Nc3ccc(N4CCOCC4)nc3)n2)s1.Cl [GSK1723980] | 94 | 100 | 96.4 | 16 | 37 | 41 | 93.1 | 13 | 32 | 2
5 | CN(C)CCOc1ccc(-c2cc(-c3ccc(Cl)c(O)c3)c(-c3ccncc3)[nH]2)cc1.Cl.Cl [SB-684387] | 27 | 96.6 | 75 | 0 | 0 | 0 | 83 | 40 | 23 | 0
6 | Cc1ccc(NC(=O)c2ccc(Cl)c(Cl)c2)cc1-c1ccc(C(=O)Nc2ccncc2)cc1 [GSK1398460] | 6 | 34 | 10 | 7 | 10 | 0 | 6 | 28 | 24 | 0
7 | Cc1cccc(Nc2nc(NCCN)ncc2C(N)=O)c1 [GSK1292139] | 0 | 3 | 0 | 10 | 0 | 0 | 66 | 98.1 | 84 | 23
8 | O=C(O)C(F)(F)F.O=c1[nH]ccc2nc(N[C@@H]3CCNC3)nc(Nc3cc(Cl)cc(Cl)c3)c12 [GSK2188764] | 27 | 0 | 5 | 19 | 8 | 0 | 99.2 | 100 | 97.9 | 72
9 | Cc1ccc(-c2ccc3occ(-c4ccc(S(C)=O)cc4)c3c2)nn1 (stereo not drawn) | 0 | 0 | 0 | 0 | 0 | 0 | 5 | 14 | 15 | 7
10 | COc1cccc2c(-c3ccncc3)c(-c3ccc(F)cc3)nn12 [GW468513] | 11 | 38 | 1 | 3 | 0 | 0 | 90 | 0 | 0 | 1
11 | N#Cc1cnc2cc(-c3cnc(CNCCN4CCOCC4)s3)ccc2c1Nc1ccc(Oc2ccccc2)cc1 [GW664114] | 62 | 0 | 0 | 0 | 44 | 93.9 | 37 | 24 | 12 | 24
12 | COc1cc(Nc2ccnc3cc(-c4ccncc4)ccc23)cc(OC)c1OC.Cl [GW494610] | 37 | 60 | 19 | 0 | 9 | 90 | 42 | 2 | 0 | 9
13 | Nc1ncc(-c2cn[nH]c2)c2scc(-c3ccc4c(c3)CCN4C(=O)Cc3ccccc3)c12 [GSK2593067] | 31 | 0 | 96.1 | 0 | 0 | 0 | 11 | 0 | 11 | 19
14 | CN(C)c1ncnc2nc[nH]c12 [SKF-31736] | 0 | 9 | 0 | 0 | 0 | 0 | 40 | 0 | 0 | 8
15 | Cn1cc(-c2ccc3c(c2)CCN3C(=O)Cc2cc(F)cc(C(F)(F)F)c2)c2c(N)ncnc21 [GSK2635225] | 15 | 0 | 44 | 0 | 5 | 0 | 11 | 41 | 11 | 0
16 | Nc1ncc(-c2ccc3nccc(-c4ccncc4)c3c2)cc1S(=O)(=O)N1CCCCC1 [GSK1693850] | 22 | 8 | 18 | 0 | 0 | 0 | 13 | 6 | 25 | 2
17 | Nc1cccc(-c2ccc3c(N)n[nH]c3c2)c1 [GSK2193613] | 5 | 0 | 8 | 58 | 51 | 0 | 21 | 21 | 25 | 4
18 | COc1ccc(C)c(Nc2ccnc(Nc3ccc(-c4cnc[nH]4)cc3)n2)c1.Cl [GW784041] | 46 | 0 | 20 | 8 | 9 | 0 | 0 | 0 | 25 | 8
19 | CN(c1ccc(F)c(NC(=O)c2cccc(OC(C)(C)C#N)c2Cl)c1)c1ccc2nc(NC(=O)C3CC3)sc2n1 | 0 | 94 | 0 | 4 | 0 | 22 | 34 | 0 | 0 | 2
20 | COc1cc(Nc2nccc(N3CCC(NC(=O)Nc4ccc5c(c4)OCO5)C3)n2)cc(OC)c1OC (stereo not drawn) [GSK1379766] | 0 | 12 | 0 | 0 | 0 | 0 | 43 | 34 | 19 | 9
21 | Nc1ncnc2scc(-c3ccc(NC(=O)Cc4cc(F)ccc4F)cc3)c12.O=C(O)C(F)(F)F [SB-731254-M] | 0 | 4 | 6 | 2 | 38 | 0 | 0 | 0 | 11 | 15
22 | Cl.Cl.NC(CNC(=O)c1cc(Br)c(-c2ccnc3[nH]ccc23)s1)c1ccccc1 (stereo not drawn) [GSK1322949] | 5 | 0 | 0 | 50 | 40 | 0 | 77 | 34 | 63 | 27
23 | COc1cccc(-c2nc(-c3ccccc3)[nH]c2-c2ccncc2)c1 [SB-610250] | 0 | 74 | 16 | 0 | 0 | 0 | 95.6 | 0 | 5 | 0
24 | Cc1ccc(C)c(NC(=O)Nc2ccc(C)c(-c3ccc(C(=O)Nc4ccncc4)cc3)c2)c1 [GSK1398473] | 0 | 62 | 25 | 0 | 0 | 0 | 4 | 27 | 13 | 0
25 | Fc1cc(Cl)ccc1Nc1ccnc2cc(-c3ccc(CN4CCOCC4)o3)ccc12 [GW560109] | 35 | 39 | 86 | 13 | 0 | 46 | 25 | 24 | 0 | 0
26 | COC(=O)Nc1nc2ccc(Oc3ccc(NC(=O)Nc4cc(C(F)(F)F)ccc4F)cc3)cc2[nH]1.Cl [GW654607] | 0 | 62 | 20 | 0 | 0 | 0 | 13 | 51 | 0 | 0
27 | COc1cccc(CC(=O)N2CCc3cc(-c4cn(C)c5ncnc(N)c45)ccc32)c1 [GSK2608899] | 0 | 6 | 53 | 8 | 0 | 0 | 0 | 43 | 19 | 20
28 | CCNc1nccc(-c2c(-c3ccc(F)cc3)ncn2C2CCN(C)CC2)n1 | 6 | 0 | 0 | 0 | 0 | 0 | 63 | 0 | 17 | 5
29 | Fc1cc(Cl)ccc1Nc1ccnc2cc(-c3ccc(CN4CCSCC4)o3)ccc12 [GW560106] | 20 | 2 | 92.3 | 0 | 0 | 37 | 38 | 10 | 11 | 0
30 | Cc1cc(-c2c(-c3ccc(F)cc3)ncn2CCCN2CCOCC2)nc(N)n1 [SB-222517] | 5 | 0 | 0 | 0 | 17 | 0 | 0 | 0 | 12 | 44
